# According to PubChem BioAssay (EPA / NIEHS):
# Several values for one entry are separate records, joined by “and”; a condition that tells them apart may be missing. Equal values may be shown once. Inconclusive results are not listed. Activity calls are given as the source filed them. How the source made its calls: active means hit-call score of the fitted dose curve at least 0.9, where 1 is the maximum; inconclusive means response in the unintended direction; inactive means score below 0.9.
# Experiments:
# [1] = target: rat CYP1A2, Cyp1a2 (gene 24297) (UniProt P04799); assay: NVS_ADME_rCYP1A2: NovaScreen (NVS) CYP450-related Enzyme Activity (ADME) Assay for rat CYP1A2 (AID 2283115)
# In short: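 Primary testing ran in duplicate at 10 uM, with actives re-tested across concentration series. Fluorescence intensity from substrate turnover by recombinant protein, measured 1 hour post-dosing, with signal loss scored against acetonitrile vehicle.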
# [2] = target: human Acetylcholinesterase (AChE), ACHE (gene 43) (UniProt P22303); assay: NVS_ENZ_hAChE: NovaScreen (NVS) Enzymatic Assay for human Acetylcholinesterase (AChE) (AID 2283129)
# In short: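 Actives from a duplicate single-point screen (25 uM) were followed up in concentration series. Enzyme activity read by absorbance (colorimetric) 0.33 hour after dosing, cell-free, normalized to DMSO, with loss of signal scored.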
# rat CYP2C6, gene 293989 = assay: NVS_ADME_rCYP2C6: NovaScreen (NVS) CYP450-related Enzyme Activity (ADME) Assay for rat CYP2C6 (AID 2283120)
# In short: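 Compounds first tested in duplicate at 10 uM, hits (e.g. 30% inhibition) re-run in singleton dose series to a 20 uM top concentration. Enzyme activity of recombinant rat CYP2C6 measured via fluorescent substrate turnover after 1 h; acetonitrile baseline.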
# [3] = target: rat CYP2D2, Cyp2d26 (gene 25053) (UniProt P10634); assay: NVS_ADME_rCYP2D2: NovaScreen (NVS) CYP450-related Enzyme Activity (ADME) Assay for rat CYP2D2 (AID 2283124)
# In short: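 Single-concentration duplicate testing at 10 uM, followed by concentration-response (top 20 uM) for chemicals passing threshold. Enzyme activity of the recombinant rat isoform measured by fluorescence after 0.75 h, acetonitrile as baseline.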
# rat CYP3A1, gene 25642 = assay: NVS_ADME_rCYP3A1: NovaScreen (NVS) CYP450-related Enzyme Activity (ADME) Assay for rat CYP3A1 (AID 2283126)
# In short: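 Compounds went first at 10 uM duplicate, then to series with 20 uM maximum. Fluorescence from substrate turnover by the recombinant enzyme was measured 0.5 h post-dosing, inhibition scored against acetonitrile vehicle.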
# Caspase-1 (Homo sapiens) = Caspase-1 (Homo sapiens) (UniProt P29466); assay: NVS_ENZ_hCASP1: NovaScreen (NVS) Enzymatic Assay for human Caspase 1 (CASP1) (AID 2283132)
# In short: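 Compounds were first tested in duplicate at 25 uM, with follow-up concentration series up to 50 uM. The bacterially expressed enzyme was read by fluorescence at 1 h post-dosing. Signal loss versus DMSO baseline indicates reduced enzyme activity.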
# [4] = target: rat CYP2D1, Cyp2d1 (gene 266684) (UniProt P10633); assay: NVS_ADME_rCYP2D1: NovaScreen (NVS) CYP450-related Enzyme Activity (ADME) Assay for rat CYP2D1 (AID 2283122)
# In short: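 Rat CYP2D1 enzyme activity measured by fluorescence intensity in a cell-free format, 0.75 h post-dosing, acetonitrile as negative control. Screening at 10 uM in duplicate, with actives followed in concentration series up to 20 uM.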
# [5] = target: human Beta-secretase (BACE), BACE1 (gene 23621) (UniProt P56817); assay: NVS_ENZ_hBACE: NovaScreen (NVS) Enzymatic Assay for human Beta-secretase (BACE) (AID 2283140);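 further: hits are inhibitors that reduce fluorescent substrate signal versus DMSO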
# In short: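 Fluorescence intensity read-out of protease activity defines this endpoint; signal loss relative to DMSO baseline marks inhibition. Recombinant enzyme from SF9 cells, cell-free format, 1 h exposure. Single-concentration duplicate screen (25 uM) precedes concentration-series follow-up.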
# [6] = target: rat CYP2C13, Cyp2c13 (gene 171521) (UniProt P20814); assay: NVS_ADME_rCYP2C13: NovaScreen (NVS) CYP450-related Enzyme Activity (ADME) Assay for rat CYP2C13 (AID 2283121)
# In short: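 Inhibition is read as decreased fluorescent product formation, referenced to acetonitrile vehicle. Cell-free recombinant rat Cyp2c13 reaction ran 0.75 hour; compounds first at 10 uM in duplicate, then concentration series for actives.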
# [7] = target: rat CYP2C12, Cyp2c12 (gene 25011) (UniProt P11510); assay: NVS_ADME_rCYP2C12: NovaScreen (NVS) CYP450-related Enzyme Activity (ADME) Assay for rat CYP2C12 (AID 2283119)
# In short: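 Fluorescent-substrate turnover by recombinant rat CYP2C12, measured at 0.5 h, normalized to acetonitrile vehicle. Chemicals screened first at a single 10 uM concentration in duplicate, with concentration series for actives.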
# [8] = target: human Caspase 10 (CASP10), CASP10 (gene 843) (UniProt Q92851); assay: NVS_ENZ_hCASP10: NovaScreen (NVS) Enzymatic Assay for human Caspase 10 (CASP10) (AID 2283133)
# In short: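 Fluorescence-intensity enzyme read-out of E. coli-expressed CASP10 activity, 1 h after compound. Single-point duplicates at 25 uM preceded concentration-response testing (top 50 uM) of hits; inhibition expressed as signal loss versus DMSO.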
# [9] = target: human Caspase 2 (CASP2), CASP2 (gene 835) (UniProt P42575); assay: NVS_ENZ_hCASP2: NovaScreen (NVS) Enzymatic Assay for human Caspase 2 (CASP2) (AID 2283135)
# In short: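 Single-point duplicate testing at 25 uM preceded concentration series topping at 50 uM. Activity of the recombinant E. coli-derived protease was followed by fluorescent substrate cleavage 1 h post-dosing, relative to DMSO.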
# Chain of human Beta-secretase (BACE), BACE1 (gene 23621) (P56817 whole entry, looked up): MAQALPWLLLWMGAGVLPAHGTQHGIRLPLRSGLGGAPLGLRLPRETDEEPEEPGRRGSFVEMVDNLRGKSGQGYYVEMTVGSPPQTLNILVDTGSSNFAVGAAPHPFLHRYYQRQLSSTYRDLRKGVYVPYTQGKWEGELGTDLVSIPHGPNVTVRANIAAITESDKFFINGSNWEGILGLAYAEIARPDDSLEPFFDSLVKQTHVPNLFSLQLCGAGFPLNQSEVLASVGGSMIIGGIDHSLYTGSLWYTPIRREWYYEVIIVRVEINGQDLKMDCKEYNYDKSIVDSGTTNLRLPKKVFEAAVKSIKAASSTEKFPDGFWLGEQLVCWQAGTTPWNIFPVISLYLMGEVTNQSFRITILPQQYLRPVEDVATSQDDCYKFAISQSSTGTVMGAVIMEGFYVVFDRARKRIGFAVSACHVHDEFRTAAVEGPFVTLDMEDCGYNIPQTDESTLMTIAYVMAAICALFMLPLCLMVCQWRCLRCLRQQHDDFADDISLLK
# Chain of rat CYP2C12, Cyp2c12 (gene 25011) (P11510 whole entry, looked up): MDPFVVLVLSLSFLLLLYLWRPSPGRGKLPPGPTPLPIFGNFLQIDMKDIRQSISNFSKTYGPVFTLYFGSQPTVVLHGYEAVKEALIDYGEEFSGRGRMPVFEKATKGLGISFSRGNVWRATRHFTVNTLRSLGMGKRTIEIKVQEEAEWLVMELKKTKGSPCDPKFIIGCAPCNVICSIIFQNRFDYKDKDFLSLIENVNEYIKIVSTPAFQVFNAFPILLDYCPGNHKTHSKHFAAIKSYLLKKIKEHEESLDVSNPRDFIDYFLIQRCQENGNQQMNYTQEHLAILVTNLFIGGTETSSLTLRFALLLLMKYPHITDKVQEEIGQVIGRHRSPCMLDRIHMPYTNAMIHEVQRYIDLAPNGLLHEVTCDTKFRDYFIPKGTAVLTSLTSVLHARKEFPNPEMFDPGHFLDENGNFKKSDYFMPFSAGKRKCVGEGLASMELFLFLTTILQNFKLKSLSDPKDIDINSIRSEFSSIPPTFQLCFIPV
# Chain of rat CYP2C13, Cyp2c13 (gene 171521) (P20814 whole entry, looked up): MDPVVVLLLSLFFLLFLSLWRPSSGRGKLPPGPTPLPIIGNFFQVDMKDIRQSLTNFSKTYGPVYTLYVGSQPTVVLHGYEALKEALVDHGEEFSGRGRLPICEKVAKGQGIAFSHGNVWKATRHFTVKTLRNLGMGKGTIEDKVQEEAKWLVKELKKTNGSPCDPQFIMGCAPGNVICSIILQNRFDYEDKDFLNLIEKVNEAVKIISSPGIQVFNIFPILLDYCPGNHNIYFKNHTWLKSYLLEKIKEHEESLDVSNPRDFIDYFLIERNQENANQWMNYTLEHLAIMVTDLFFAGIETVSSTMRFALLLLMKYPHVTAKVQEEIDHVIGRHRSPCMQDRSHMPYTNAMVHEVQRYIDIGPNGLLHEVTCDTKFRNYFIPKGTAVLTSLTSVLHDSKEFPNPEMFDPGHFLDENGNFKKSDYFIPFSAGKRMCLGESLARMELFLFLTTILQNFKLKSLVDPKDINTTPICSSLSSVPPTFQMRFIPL
# Chain of Caspase-1 (Homo sapiens) (P29466 whole entry, looked up): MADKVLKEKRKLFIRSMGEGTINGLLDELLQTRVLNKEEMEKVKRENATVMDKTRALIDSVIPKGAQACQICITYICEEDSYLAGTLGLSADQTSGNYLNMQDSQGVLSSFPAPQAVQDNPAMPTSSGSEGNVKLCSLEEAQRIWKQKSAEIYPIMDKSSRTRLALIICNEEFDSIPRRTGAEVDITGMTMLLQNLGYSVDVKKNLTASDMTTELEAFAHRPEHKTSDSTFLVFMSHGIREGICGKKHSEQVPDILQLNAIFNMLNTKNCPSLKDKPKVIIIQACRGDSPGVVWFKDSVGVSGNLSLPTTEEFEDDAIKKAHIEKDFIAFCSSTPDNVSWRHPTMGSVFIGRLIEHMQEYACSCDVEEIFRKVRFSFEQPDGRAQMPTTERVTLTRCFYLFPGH
# Chain of rat CYP2D2, Cyp2d26 (gene 25053) (P10634 whole entry, looked up, canonical isoform): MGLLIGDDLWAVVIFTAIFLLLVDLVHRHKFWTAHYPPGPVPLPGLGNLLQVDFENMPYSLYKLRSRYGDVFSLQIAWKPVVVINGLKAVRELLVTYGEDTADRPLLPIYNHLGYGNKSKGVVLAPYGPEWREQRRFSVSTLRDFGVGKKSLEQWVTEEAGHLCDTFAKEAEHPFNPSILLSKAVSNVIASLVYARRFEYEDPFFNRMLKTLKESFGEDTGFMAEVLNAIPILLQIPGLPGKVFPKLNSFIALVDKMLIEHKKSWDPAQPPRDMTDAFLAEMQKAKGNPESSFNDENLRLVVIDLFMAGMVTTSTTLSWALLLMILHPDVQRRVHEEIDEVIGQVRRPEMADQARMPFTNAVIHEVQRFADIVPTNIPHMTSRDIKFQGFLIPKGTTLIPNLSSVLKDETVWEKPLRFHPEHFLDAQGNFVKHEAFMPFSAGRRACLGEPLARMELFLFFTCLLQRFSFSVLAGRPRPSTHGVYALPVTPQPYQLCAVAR
# Chain of rat CYP2D1, Cyp2d1 (gene 266684) (P10633 whole entry, looked up): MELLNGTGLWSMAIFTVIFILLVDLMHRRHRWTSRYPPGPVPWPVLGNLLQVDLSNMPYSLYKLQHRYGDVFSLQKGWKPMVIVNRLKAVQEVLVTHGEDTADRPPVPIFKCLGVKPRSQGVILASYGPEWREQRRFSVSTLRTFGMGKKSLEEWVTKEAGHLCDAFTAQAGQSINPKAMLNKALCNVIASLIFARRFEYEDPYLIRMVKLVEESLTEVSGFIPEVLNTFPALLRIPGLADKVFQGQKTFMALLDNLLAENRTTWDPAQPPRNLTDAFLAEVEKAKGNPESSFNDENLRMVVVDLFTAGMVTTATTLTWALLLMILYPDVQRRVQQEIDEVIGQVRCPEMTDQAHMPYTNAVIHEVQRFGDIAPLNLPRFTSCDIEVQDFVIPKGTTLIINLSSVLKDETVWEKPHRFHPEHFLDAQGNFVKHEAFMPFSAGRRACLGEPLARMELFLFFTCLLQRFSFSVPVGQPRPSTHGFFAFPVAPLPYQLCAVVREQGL
# Chain of rat CYP1A2, Cyp1a2 (gene 24297) (P04799 whole entry, looked up): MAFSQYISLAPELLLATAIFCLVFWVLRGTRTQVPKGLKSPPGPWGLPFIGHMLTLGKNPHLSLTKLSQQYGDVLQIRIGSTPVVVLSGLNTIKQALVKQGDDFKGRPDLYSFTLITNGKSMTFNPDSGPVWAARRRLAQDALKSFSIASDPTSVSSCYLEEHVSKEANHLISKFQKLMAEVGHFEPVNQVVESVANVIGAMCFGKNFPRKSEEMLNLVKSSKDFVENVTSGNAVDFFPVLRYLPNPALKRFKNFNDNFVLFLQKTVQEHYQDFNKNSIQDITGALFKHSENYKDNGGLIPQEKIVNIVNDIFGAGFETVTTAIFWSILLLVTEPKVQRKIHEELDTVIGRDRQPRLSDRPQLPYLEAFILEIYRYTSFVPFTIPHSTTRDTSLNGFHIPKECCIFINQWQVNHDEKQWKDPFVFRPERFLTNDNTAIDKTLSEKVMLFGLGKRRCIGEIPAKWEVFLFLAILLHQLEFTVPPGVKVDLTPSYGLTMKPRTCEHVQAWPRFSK
# Chain of human Acetylcholinesterase (AChE), ACHE (gene 43) (P22303 whole entry, looked up): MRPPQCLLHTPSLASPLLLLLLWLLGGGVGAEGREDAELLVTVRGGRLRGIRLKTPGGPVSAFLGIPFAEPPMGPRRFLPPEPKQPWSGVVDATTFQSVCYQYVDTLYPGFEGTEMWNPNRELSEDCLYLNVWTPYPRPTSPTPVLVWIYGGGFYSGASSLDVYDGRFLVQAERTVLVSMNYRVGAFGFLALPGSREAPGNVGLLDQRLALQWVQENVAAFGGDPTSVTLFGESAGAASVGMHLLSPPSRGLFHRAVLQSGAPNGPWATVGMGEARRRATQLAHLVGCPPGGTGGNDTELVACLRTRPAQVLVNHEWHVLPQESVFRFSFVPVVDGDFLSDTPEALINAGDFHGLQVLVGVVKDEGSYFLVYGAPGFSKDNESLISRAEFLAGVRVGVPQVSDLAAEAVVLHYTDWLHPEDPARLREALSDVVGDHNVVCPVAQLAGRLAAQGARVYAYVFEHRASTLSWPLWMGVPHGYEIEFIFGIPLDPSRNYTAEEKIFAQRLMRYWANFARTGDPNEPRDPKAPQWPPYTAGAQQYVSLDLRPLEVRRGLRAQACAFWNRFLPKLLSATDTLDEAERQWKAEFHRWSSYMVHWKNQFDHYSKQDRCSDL
# Chain of human Caspase 2 (CASP2), CASP2 (gene 835) (P42575 whole entry, looked up): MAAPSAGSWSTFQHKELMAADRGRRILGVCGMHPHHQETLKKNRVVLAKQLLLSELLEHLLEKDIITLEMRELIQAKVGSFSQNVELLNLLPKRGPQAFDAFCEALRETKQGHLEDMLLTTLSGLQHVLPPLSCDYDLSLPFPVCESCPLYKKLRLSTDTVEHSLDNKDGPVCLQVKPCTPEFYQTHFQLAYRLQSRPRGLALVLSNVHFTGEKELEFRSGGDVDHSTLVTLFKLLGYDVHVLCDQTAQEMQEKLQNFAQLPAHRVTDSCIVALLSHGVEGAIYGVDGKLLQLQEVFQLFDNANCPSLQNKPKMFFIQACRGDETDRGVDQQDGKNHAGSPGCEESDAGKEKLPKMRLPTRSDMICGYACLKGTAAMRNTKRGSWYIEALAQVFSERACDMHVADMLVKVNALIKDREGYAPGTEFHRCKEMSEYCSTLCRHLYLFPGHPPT
# Chain of human Caspase 10 (CASP10), CASP10 (gene 843) (Q92851 whole entry, looked up): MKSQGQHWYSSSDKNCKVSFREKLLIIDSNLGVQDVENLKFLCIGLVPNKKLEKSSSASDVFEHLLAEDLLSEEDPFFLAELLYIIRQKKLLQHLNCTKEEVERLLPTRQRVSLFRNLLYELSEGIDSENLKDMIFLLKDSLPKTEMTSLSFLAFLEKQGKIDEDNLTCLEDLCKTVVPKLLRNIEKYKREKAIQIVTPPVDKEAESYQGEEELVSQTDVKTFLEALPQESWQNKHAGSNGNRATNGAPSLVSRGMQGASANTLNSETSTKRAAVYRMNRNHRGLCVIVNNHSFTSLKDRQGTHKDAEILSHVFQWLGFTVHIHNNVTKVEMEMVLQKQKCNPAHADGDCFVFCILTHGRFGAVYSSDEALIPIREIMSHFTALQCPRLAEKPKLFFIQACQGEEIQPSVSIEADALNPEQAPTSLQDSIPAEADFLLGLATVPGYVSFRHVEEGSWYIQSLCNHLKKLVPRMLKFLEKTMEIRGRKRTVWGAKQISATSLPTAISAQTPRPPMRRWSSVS
compound,measurement,setting,value
N#Cc1c[nH]cc1-c1cccc2c1OC(F)(F)O2,outcome,[1],inactive
same,outcome,[2],inactive
CCN(CC)C(=O)C(C)Oc1cccc2ccccc12 (centres undefined),AC50,"rat CYP2C6, gene 293989",4.21 µM (active)
same,AC50,[3],6.02 µM (active)
same,AC50,"rat CYP3A1, gene 25642",4.43 µM (active)
same,outcome,Caspase-1 (Homo sapiens),inactive
CC(C)=CC1C(C(=O)OCc2coc(Cc3ccccc3)c2)C1(C)C (centres undefined),AC50,[4],5.37 µM (active)
same,outcome,Caspase-1 (Homo sapiens),inactive
same,AC50,[5],40.5 µM (active)
COP(=S)(OC)SCn1nnc2ccccc2c1=O,AC50,"rat CYP2C6, gene 293989",0.634 µM (active)
same,AC50,[6],3.03 µM (active)
same,AC50,[4],6.92 µM (active)
same,AC50,[3],7.04 µM (active)
same,AC50,"rat CYP3A1, gene 25642",3.02 µM (active)
same,outcome,[2],inactive
CCCCOCN(C(=O)CCl)c1c(CC)cccc1CC,AC50,"rat CYP2C6, gene 293989",3.34 µM (active)
same,AC50,[6],10 µM (active)
same,AC50,[3],3.35 µM (active)
same,AC50,"rat CYP3A1, gene 25642",10 µM (active)
same,AC50,[5],9.39 µM (active)
CC(C)(C)C(=O)C(Oc1ccc(Cl)cc1)n1cncn1 (centres undefined),AC50,[6],0.246 µM (active)
same,AC50,[4],6.43 µM (active)
same,AC50,[3],5.33 µM (active) and 5.52 µM (active)
same,AC50,"rat CYP3A1, gene 25642",8.49 µM (active)
CCCCC(C#N)(Cn1cncn1)c1ccc(Cl)cc1 (centres undefined),AC50,[7],4.51 µM (active)
same,AC50,[6],4.37 µM (active)
same,AC50,[4],8.64 µM (active)
same,AC50,[3],6.44 µM (active)
same,AC50,"rat CYP3A1, gene 25642",3.82 µM (active)
COc1ccc(-c2ccccc2)cc1NNC(=O)OC(C)C,AC50,[6],1.17 µM (active)
same,AC50,"rat CYP3A1, gene 25642",2.96 µM (active)
CCOP(=O)(OCC)Oc1nc(Cl)c(Cl)cc1Cl,outcome,[1],inactive
same,AC50,"rat CYP3A1, gene 25642",7.93 µM (active)
COP(=S)(OC)Oc1ccc([N+](=O)[O-])c(C)c1,outcome,[1],inactive
same,AC50,[7],8.05 µM (active)
same,AC50,"rat CYP2C6, gene 293989",0.177 µM (active)
same,AC50,[6],10 µM (active)
same,AC50,[3],5.28 µM (active)
same,AC50,"rat CYP3A1, gene 25642",8.22 µM (active)
COC(=O)N(C(=O)N1CO[C@@]2(C(=O)OC)Cc3cc(Cl)ccc3C2=N1)c1ccc(OC(F)(F)F)cc1,AC50,[7],0.332 µM (active)
same,outcome,[8],inactive
same,outcome,[5],inactive
COC(=O)c1c(C(F)F)nc(C(F)(F)F)c(C2=NCCS2)c1CC(C)C,AC50,"rat CYP2C6, gene 293989",3.59 µM (active)
same,AC50,[4],5.48 µM (active)
same,AC50,"rat CYP3A1, gene 25642",2.32 µM (active)
same,outcome,Caspase-1 (Homo sapiens),inactive
same,AC50,[5],8.78 µM (active)
CCCN(CC)CC1COC2(CCC(C(C)(C)C)CC2)O1 (centres undefined),AC50,[3],6.05 µM (active) and 2.09 µM (active)
C=CCOC(=O)C(C)(C)OC(=O)c1cc(-n2c(=O)cc(C(F)(F)F)n(C)c2=O)ccc1Cl,outcome,[7],inactive
same,AC50,"rat CYP3A1, gene 25642",0.595 µM (active)
Cn1c(-c2ccccc2)cc(-c2ccccc2)[n+]1C,AC50,[3],5.35 µM (active)
CCOc1cc(C(C)(C)C)ccc1C1COC(c2c(F)cccc2F)=N1 (centres undefined),AC50,[3],0.55 µM (active)
CCOP(=S)(OCC)Oc1nc(Cl)n(C(C)C)n1,AC50,"rat CYP2C6, gene 293989",0.837 µM (active)
same,AC50,[3],5.76 µM (active)
same,AC50,"rat CYP3A1, gene 25642",3.46 µM (active)
O=C1C2CC=CCC2C(=O)N1SC(Cl)(Cl)Cl (centres undefined),outcome,[7],inactive
same,outcome,[9],inactive
CSC(=O)c1c(C(F)F)nc(C(F)(F)F)c(C(=O)SC)c1CC(C)C,AC50,"rat CYP2C6, gene 293989",2.99 µM (active)
CCN(CC)c1nc(C)cc(OP(=S)(OC)OC)n1,AC50,"rat CYP2C6, gene 293989",0.723 µM (active)
